# Laboratory results as given in paper PMC7862700, “An all-to-all approach to the identification of sequence-specific readers for epigenetic DNA modifications on cytosine”.
# Experiments:
# Experiment in all cases: DAPPL (digital affinity profiling via proximity ligation, sequencing); 10 mM Tris-HCl pH 7.5, 50 mM NaCl, 1 mM DTT, 4% glycerol, room temperature, 30 min; GST-TFs on glutathione beads, 16-mer random dsDNA library, 0.1% formaldehyde crosslink after washing; high values mean tight binding
# [1] = target: T1, FLI1 (Homo sapiens, UniProt Q01543 1-452); conditions: protein: recombinant; tags: N-terminal GST; dsDNA, one strand shown
# T1 sequence: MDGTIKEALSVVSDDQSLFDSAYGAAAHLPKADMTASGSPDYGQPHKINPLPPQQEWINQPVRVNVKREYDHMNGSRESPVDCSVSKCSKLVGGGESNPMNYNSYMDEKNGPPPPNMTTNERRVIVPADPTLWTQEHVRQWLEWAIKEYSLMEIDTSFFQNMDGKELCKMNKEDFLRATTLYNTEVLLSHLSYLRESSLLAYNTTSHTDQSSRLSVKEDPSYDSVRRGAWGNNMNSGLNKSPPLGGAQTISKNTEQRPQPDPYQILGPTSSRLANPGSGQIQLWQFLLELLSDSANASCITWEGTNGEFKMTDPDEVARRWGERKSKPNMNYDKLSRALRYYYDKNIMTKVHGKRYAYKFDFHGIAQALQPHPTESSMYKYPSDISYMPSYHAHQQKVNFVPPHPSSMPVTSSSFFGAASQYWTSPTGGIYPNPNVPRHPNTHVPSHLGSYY
# How it was run: (§1)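 GST fusions of human transcription factors were expressed in yeast and captured with glutathione beads. Once given DNA barcodes and pooled alongside a tag-only sample, they were incubated for 30 min at room temperature with 200 nmole of a random double-stranded 16-mer DNA library in Tris/NaCl/DTT/glycerol buffer, then washed, crosslinked (0.1% formaldehyde), proximity-ligated, PCR-amplified and sequenced on an Illumina NextSeq500. The binding signal of each hexamer is its read frequency for a factor divided by its frequency for the tag-only sample.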
# [2] = target: T2, ELK1 (Homo sapiens, UniProt P19419 1-428); conditions: protein: recombinant; tags: N-terminal GST; dsDNA, one strand shown
# T2 sequence: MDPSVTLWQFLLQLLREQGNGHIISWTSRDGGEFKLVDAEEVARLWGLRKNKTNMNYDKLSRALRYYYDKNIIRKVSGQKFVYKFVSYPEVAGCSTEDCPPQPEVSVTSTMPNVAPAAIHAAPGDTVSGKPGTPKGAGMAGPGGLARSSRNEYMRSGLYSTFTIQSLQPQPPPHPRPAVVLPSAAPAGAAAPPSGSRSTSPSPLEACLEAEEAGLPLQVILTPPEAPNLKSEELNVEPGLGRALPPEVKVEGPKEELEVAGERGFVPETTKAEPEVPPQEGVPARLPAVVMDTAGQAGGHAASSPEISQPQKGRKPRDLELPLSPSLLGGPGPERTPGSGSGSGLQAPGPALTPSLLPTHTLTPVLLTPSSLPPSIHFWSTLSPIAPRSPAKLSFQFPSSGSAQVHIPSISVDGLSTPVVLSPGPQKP
# How it was run: as §1
# [3] = target: T3, GABPA (Homo sapiens, UniProt Q06546 1-454); conditions: protein: recombinant; tags: N-terminal GST; dsDNA, one strand shown
# T3 sequence: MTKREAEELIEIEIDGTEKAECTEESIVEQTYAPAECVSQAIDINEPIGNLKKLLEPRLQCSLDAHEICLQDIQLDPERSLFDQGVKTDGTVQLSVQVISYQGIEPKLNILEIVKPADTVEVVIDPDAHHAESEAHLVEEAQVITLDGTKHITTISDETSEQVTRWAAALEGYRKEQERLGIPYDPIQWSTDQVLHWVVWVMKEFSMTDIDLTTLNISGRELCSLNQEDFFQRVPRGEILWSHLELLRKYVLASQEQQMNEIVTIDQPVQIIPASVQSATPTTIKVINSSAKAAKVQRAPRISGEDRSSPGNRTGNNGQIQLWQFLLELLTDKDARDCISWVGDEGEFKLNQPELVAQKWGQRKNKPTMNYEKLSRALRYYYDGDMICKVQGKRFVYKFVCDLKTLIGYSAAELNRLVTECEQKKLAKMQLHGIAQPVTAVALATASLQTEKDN
# How it was run: as §1
# [4] = target: T4, ERG (Homo sapiens, UniProt P11308 1-479); conditions: protein: recombinant; tags: N-terminal GST; dsDNA, one strand shown
# T4 sequence: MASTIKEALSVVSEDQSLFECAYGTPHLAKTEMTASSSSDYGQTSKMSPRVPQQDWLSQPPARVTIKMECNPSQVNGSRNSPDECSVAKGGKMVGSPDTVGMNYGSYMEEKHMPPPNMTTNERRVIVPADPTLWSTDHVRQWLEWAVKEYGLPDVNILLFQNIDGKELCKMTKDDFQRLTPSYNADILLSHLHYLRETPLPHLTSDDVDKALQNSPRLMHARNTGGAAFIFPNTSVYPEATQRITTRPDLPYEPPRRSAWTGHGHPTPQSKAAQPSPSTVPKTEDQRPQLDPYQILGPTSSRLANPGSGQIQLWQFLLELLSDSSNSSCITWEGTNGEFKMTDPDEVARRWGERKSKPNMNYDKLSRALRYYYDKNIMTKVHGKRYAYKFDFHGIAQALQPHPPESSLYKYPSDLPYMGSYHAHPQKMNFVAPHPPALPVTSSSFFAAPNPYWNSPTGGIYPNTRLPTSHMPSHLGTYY
# How it was run: as §1
# [5] = target: ELF1 (Homo sapiens, UniProt P32519 1-619); conditions: protein: recombinant; tags: N-terminal GST; dsDNA, one strand shown
# Chain of ELF1 (P32519 whole entry): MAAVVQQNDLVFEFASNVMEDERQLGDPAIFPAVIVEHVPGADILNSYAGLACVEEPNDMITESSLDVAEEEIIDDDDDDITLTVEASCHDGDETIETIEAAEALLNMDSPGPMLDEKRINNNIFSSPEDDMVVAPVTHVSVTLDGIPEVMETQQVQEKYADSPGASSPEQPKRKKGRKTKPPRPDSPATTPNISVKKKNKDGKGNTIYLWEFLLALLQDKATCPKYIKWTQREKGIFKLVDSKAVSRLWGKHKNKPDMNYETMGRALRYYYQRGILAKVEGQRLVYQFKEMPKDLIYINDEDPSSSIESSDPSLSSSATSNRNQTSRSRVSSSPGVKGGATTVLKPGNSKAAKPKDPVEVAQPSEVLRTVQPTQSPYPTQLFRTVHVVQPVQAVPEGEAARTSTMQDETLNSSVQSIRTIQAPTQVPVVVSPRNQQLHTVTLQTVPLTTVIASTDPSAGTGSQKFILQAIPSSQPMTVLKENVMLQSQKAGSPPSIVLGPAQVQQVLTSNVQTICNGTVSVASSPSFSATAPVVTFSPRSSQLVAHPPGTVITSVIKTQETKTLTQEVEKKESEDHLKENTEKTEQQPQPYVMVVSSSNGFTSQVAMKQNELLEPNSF
# How it was run: as §1
# [6] = target: T5, EHF (Homo sapiens, UniProt Q9NZC4 1-300); conditions: protein: recombinant; tags: N-terminal GST; dsDNA, one strand shown
# T5 sequence: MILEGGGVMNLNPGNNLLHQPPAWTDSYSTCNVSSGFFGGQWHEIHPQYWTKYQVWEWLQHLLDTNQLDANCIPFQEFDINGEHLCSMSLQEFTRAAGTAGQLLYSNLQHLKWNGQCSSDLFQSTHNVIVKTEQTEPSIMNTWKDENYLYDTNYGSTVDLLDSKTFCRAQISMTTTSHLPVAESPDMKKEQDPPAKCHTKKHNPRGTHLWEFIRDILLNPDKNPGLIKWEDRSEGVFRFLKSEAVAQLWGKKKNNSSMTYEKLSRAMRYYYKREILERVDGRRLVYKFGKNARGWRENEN
# How it was run: as §1
# [7] = target: SPI1 (Homo sapiens, UniProt P17947 1-270); conditions: protein: recombinant; tags: N-terminal GST; dsDNA, one strand shown
# How it was run: as §1
# [8] = target: SPIB (Homo sapiens, UniProt Q01892 1-262); conditions: protein: recombinant; tags: N-terminal GST; dsDNA, one strand shown
# Chain of SPIB (Q01892 whole entry): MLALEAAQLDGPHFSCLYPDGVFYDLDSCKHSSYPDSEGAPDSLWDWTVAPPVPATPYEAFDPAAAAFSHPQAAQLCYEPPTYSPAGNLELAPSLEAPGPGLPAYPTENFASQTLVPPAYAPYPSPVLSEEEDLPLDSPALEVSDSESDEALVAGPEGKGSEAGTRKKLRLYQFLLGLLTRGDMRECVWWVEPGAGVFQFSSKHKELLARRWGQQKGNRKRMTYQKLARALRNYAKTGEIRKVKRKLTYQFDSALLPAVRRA
# How it was run: as §1
# [9] = target: T6, ELK3 (Homo sapiens, UniProt P41970 1-407); conditions: protein: recombinant; tags: N-terminal GST; dsDNA, one strand shown
# T6 sequence: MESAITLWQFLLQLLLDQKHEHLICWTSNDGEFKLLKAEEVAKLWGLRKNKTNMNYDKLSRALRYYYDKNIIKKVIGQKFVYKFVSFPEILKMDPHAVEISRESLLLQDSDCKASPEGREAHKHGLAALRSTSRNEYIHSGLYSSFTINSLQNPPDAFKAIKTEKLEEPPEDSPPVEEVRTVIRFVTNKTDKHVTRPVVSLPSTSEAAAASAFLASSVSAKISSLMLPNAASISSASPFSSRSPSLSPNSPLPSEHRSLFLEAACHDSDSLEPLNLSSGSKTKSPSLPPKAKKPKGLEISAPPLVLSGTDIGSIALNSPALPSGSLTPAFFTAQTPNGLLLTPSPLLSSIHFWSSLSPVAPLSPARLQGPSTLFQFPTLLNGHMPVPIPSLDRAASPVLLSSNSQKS
# How it was run: as §1
# [10] = target: T7, FEV (Homo sapiens, UniProt Q99581 1-238); conditions: protein: recombinant; tags: N-terminal GST; dsDNA, one strand shown
# T7 sequence: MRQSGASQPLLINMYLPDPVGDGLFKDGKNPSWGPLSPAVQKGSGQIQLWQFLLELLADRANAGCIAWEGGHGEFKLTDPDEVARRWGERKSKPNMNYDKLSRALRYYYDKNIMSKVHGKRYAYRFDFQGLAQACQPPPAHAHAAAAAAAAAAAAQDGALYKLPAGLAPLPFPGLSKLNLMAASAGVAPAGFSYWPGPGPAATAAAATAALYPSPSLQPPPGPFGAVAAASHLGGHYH
# How it was run: as §1
# [11] = target: ETV5 (Homo sapiens, UniProt P41161 1-510); conditions: protein: recombinant; tags: N-terminal GST; dsDNA, one strand shown
# Chain of ETV5 (P41161 whole entry): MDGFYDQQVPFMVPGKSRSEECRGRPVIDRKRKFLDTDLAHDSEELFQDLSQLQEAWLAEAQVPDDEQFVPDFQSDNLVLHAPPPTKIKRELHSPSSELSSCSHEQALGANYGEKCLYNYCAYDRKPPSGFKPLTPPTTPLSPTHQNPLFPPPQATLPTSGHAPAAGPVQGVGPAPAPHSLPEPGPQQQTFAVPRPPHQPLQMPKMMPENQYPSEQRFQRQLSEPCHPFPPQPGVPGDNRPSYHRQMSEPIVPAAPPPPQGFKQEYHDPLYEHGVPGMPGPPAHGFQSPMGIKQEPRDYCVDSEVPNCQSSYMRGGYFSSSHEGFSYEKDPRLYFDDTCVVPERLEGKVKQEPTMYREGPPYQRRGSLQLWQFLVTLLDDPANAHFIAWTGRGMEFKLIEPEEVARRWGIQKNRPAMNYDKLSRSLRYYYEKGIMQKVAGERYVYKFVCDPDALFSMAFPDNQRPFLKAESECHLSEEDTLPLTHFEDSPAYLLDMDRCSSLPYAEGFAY
# How it was run: as §1
# [12] = target: HSF1 (Homo sapiens, UniProt Q00613 1-529); conditions: protein: recombinant; tags: N-terminal GST; chain copies: 3; dsDNA, one strand shown
# Chain of HSF1 (Q00613 whole entry): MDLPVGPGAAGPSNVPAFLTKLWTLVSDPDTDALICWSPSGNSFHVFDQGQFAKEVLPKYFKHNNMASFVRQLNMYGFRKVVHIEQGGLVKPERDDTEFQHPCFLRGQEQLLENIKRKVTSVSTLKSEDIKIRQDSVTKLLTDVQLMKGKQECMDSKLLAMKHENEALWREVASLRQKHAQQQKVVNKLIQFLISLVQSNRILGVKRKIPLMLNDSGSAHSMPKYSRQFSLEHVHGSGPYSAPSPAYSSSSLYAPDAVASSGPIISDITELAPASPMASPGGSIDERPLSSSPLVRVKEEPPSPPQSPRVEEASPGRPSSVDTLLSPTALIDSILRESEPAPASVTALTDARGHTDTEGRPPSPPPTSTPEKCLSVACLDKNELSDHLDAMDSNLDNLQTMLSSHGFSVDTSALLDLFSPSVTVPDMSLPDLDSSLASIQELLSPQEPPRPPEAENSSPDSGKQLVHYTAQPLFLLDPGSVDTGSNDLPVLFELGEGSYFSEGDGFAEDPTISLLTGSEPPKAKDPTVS
# How it was run: as §1
# [13] = target: T8, SPIC (Homo sapiens, UniProt Q8N5J4 1-248); conditions: protein: recombinant; tags: N-terminal GST; dsDNA, one strand shown
# T8 sequence: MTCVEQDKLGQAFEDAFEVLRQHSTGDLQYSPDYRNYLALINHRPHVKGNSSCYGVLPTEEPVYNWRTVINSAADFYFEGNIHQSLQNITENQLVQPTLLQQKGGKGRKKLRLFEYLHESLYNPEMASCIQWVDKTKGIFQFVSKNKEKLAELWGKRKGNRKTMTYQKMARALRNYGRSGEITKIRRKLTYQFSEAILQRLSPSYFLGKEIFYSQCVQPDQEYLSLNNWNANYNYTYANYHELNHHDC
# How it was run: as §1
# [14] = target: ELF4 (Homo sapiens, UniProt Q99607 1-663); conditions: protein: recombinant; tags: N-terminal GST; dsDNA, one strand shown
# Chain of ELF4 (Q99607 whole entry): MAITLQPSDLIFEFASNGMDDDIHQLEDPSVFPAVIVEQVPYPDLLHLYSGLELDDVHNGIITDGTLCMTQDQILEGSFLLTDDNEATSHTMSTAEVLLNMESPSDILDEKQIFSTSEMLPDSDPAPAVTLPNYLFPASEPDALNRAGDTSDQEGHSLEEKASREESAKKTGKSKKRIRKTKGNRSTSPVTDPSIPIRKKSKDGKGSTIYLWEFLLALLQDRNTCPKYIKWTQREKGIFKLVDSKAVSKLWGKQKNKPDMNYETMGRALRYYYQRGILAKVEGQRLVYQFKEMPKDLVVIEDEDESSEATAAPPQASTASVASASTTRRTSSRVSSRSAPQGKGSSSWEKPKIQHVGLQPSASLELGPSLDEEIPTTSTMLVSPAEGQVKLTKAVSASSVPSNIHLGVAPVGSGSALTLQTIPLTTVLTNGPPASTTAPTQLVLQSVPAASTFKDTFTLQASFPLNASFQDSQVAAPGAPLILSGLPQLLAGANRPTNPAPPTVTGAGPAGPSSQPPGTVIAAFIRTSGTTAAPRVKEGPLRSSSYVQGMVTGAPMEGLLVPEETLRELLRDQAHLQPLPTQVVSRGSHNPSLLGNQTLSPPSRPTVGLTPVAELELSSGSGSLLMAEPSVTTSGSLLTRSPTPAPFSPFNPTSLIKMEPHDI
# How it was run: as §1
# [15] = target: T9, ELK4 (Homo sapiens, UniProt P28324-2 1-405); conditions: protein: recombinant; tags: N-terminal GST; dsDNA, one strand shown
# T9 sequence: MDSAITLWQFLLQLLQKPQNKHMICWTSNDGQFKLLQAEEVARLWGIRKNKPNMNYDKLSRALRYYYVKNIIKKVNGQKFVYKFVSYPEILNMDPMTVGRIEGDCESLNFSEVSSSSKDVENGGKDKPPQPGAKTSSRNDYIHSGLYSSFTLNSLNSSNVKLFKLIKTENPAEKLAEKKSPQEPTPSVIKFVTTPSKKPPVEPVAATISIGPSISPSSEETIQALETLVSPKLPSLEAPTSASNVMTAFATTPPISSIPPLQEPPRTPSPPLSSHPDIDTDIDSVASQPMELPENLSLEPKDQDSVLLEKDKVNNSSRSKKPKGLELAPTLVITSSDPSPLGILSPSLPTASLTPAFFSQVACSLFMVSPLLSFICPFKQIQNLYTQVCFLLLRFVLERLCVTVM
# How it was run: as §1
# [16] = target: T10, ETV2 (Homo sapiens, UniProt O00321 1-342); conditions: protein: recombinant; tags: N-terminal GST; dsDNA, one strand shown
# T10 sequence: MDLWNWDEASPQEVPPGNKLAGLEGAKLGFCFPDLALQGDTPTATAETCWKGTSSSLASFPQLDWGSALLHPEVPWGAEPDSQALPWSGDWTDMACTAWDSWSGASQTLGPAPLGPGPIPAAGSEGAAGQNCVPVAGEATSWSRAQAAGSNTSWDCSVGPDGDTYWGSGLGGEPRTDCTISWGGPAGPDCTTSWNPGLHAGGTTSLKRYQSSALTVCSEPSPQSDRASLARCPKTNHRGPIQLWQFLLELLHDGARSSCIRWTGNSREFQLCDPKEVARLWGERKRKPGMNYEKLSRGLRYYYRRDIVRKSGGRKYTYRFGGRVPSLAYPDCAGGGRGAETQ
# How it was run: as §1
# [17] = target: T11, ELF3 (Homo sapiens, UniProt P78545 1-371); conditions: protein: recombinant; tags: N-terminal GST; dsDNA, one strand shown
# T11 sequence: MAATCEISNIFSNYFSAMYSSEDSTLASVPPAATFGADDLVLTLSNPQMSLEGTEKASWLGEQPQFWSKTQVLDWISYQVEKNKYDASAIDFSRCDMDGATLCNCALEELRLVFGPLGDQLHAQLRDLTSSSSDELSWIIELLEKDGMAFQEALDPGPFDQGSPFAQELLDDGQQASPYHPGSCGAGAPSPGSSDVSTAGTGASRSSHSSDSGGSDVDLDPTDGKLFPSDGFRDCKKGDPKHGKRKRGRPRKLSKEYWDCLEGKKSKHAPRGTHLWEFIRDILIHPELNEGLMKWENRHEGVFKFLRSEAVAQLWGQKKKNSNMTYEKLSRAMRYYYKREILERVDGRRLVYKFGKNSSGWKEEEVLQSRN
# How it was run: as §1
# [18] = target: CRX (Homo sapiens, UniProt O43186 1-299); conditions: protein: recombinant; tags: N-terminal GST; dsDNA, one strand shown
# Chain of CRX (O43186 whole entry): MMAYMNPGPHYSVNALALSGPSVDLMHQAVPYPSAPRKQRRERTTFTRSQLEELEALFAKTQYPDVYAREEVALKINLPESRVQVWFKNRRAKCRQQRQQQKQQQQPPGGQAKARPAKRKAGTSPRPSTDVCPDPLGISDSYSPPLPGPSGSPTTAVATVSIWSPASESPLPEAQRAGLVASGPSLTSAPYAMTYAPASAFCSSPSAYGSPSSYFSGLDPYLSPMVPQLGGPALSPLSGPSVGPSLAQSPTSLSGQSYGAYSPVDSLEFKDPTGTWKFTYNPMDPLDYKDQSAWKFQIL
# How it was run: as §1
# [19] = target: ETV1 (Homo sapiens, UniProt P50549 1-477); conditions: protein: recombinant; tags: N-terminal GST; dsDNA, one strand shown
# Chain of ETV1 (P50549 whole entry): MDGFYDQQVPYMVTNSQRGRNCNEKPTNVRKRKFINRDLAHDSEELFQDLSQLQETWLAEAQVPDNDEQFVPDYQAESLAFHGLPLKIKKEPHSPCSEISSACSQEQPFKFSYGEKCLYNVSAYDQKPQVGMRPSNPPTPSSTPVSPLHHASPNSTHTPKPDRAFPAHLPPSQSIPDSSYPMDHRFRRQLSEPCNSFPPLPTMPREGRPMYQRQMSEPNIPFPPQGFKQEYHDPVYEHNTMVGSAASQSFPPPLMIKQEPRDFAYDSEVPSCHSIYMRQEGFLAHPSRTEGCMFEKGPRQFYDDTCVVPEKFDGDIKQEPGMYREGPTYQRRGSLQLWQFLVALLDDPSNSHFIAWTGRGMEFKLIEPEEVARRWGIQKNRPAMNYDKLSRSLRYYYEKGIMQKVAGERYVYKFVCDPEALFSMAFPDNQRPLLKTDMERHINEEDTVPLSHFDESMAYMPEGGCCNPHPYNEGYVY
# How it was run: as §1
sequence,measurement,setting,value
TAGGGT,binding signal,[1],"1.04 fold enrichment (6-mer frequency, TF over GST control)"
same,binding signal,[2],"1.03 fold enrichment (6-mer frequency, TF over GST control)"
same,binding signal,[3],"1.11 fold enrichment (6-mer frequency, TF over GST control)"
same,binding signal,[4],"1.03 fold enrichment (6-mer frequency, TF over GST control)"
same,binding signal,[5],"1.16 fold enrichment (6-mer frequency, TF over GST control)"
same,binding signal,[6],"1.09 fold enrichment (6-mer frequency, TF over GST control)"
same,binding signal,[7],"1.13 fold enrichment (6-mer frequency, TF over GST control)"
same,binding signal,[8],"1.1 fold enrichment (6-mer frequency, TF over GST control)"
same,binding signal,[9],"1.04 fold enrichment (6-mer frequency, TF over GST control)"
same,binding signal,[10],"1.07 fold enrichment (6-mer frequency, TF over GST control)"
same,binding signal,[11],"1.08 fold enrichment (6-mer frequency, TF over GST control)"
same,binding signal,[12],"1.06 fold enrichment (6-mer frequency, TF over GST control)"
same,binding signal,[13],"1.11 fold enrichment (6-mer frequency, TF over GST control)"
same,binding signal,[14],"1.09 fold enrichment (6-mer frequency, TF over GST control)"
same,binding signal,[15],"1.22 fold enrichment (6-mer frequency, TF over GST control)"
same,binding signal,[16],"1.16 fold enrichment (6-mer frequency, TF over GST control)"
same,binding signal,[17],"1.1 fold enrichment (6-mer frequency, TF over GST control)"
same,binding signal,[18],"1.2 fold enrichment (6-mer frequency, TF over GST control)"
same,binding signal,[19],"1.01 fold enrichment (6-mer frequency, TF over GST control)"
